The record followed here is PubChem BioAssay (NCI).

This is part of a sample that, as a whole, favours compounds with a hit. Of some 79,000 tested, about 15% had one in any assay. A number with no mark means an inactive call. Activity calls are given as the source filed them. Cut-off read from the data, not from the text of the source: active = growth inhibition above about 70%; inactive = the rest.

A short description of experiment [1]: NCI Yeast Anticancer Drug Screen. Data for the rad50 strain (AID 155).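 Note: 0% = growth of vehicle-only cultures of the same strain.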 As to conditions: S. cerevisiae rad50 strain growth inhibition, active compounds read high. The procedure, abridged: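 Readout: growth inhibition relative to vehicle-treated cultures. Compound exposure was carried out in a genetically defined yeast strain deficient in DNA damage repair.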
The nature of experiment [2]: NCI Yeast Anticancer Drug Screen. Data for the mec2-1 strain (AID 157). The following applies: S. cerevisiae mec2-1 strain, active compounds read high. Put shortly: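 mec2-1 yeast strain, carrying an alteration in DNA damage repair or cell cycle control, was exposed to compounds; growth inhibition was measured relative to vehicle-treated controls.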
Experiment [3] is described as follows: NCI Yeast Anticancer Drug Screen. Data for the sgs1 mgt1 strain (AID 161).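 Note: 0% = growth of cultures given vehicle only.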 As to conditions: S. cerevisiae sgs1 mgt1 strain, active compounds read high. Put shortly: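 Yeast cells carrying a defined DNA-repair defect were exposed to test compounds. Growth inhibition was measured relative to vehicle-treated controls.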
Experiment [4] in a line: NCI Yeast Anticancer Drug Screen. Data for the cln2 rad14 strain (AID 165).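 Note: 0% = growth equal to vehicle treated cultures.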 As to conditions: S. cerevisiae cln2 rad14 strain, active compounds read high. The procedure, abridged: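 Yeast carrying cln2 and rad14 alterations (cell cycle control and DNA damage repair) were exposed to compounds. Growth inhibition was measured against vehicle-treated controls.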
Experiment [5] can be described thus: NCI Yeast Anticancer Drug Screen. Data for the bub3 strain (AID 167). As to conditions: S. cerevisiae bub3 mutant strain, active compounds read high. Put shortly:
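Readout: yeast growth inhibition, expressed relative to vehicle-only wells. The test organism is a mutant strain from a panel with lesions in DNA repair or checkpoint genes.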

Experiment [6] can be described thus: NCI Yeast Anticancer Drug Screen. Data for the mlh1 rad18 strain (AID 175). The following applies: S. cerevisiae mlh1 rad18 strain growth inhibition, active compounds read high. The procedure, abridged: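 Growth inhibition of the yeast strain was measured after compound exposure and expressed relative to vehicle-treated controls. The strain carries defined defects in DNA damage repair.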

Where [7] appears, read: at 5.0 µM (retest, dose inferred, filed as 0.5).
Setting [8] is: at 50.0 µM (retest, dose inferred, filed as 5.0).

In the case of `COc1ccc(C2C3=C(CCC(CN(C)C)C3=O)OC3=C2C(=O)C(CN(C)C)CC3)cc1` (configuration not stated), the growth inhibition is -17% in experiment [1] (setting [7]); -7% in experiment [1] (setting [8]); -35.5% in experiment [1] (at 50.0 µM); -3% in experiment [2] (setting [7]); -1% in experiment [2] (setting [8]); 4.1% in experiment [2] (at 50.0 µM). In addition, the growth inhibition was -20% in experiment [3] (setting [7]); -5% in experiment [3] (setting [8]); -20.6% in experiment [3] (at 50.0 µM); -1% in experiment [4] (setting [7]); 1% in experiment [4] (setting [8]); 44.7% in experiment [4] (at 50.0 µM). For the same compound, the growth inhibition was -17% in experiment [5] (setting [7]); -17% in experiment [5] (setting [8]); -3.5% in experiment [5] (at 50.0 µM); -13% in experiment [6] (setting [7]); -7% in experiment [6] (setting [8]); 21.1% in experiment [6] (at 50.0 µM).

On to `C[C@]12CCC(=O)C=C1CC[C@@H]1[C@@H]2[C@@H](O)C[C@@]2(C)[C@H]1CC[C@]2(O)C(=O)COC(=O)C1CCCC1`, for which the growth inhibition in experiment [1] (setting [7]) is -7%; in experiment [1] (setting [8]), -10%; in experiment [1] (at 50.0 µM), 76.8% (active); in experiment [2] (setting [7]) it was 1%; in experiment [2] (setting [8]), -1%; in experiment [2] (at 50.0 µM), 19.8%. Besides, the growth inhibition in experiment [3] (setting [7]) is -2%; in experiment [3] (setting [8]), -9%; in experiment [3] (at 50.0 µM), 87.7% (active); in experiment [4] (setting [7]), -18%; in experiment [4] (setting [8]), -93%; in experiment [4] (at 50.0 µM), 35.9%. Besides, the growth inhibition in experiment [5] (setting [7]) was 8%; in experiment [5] (setting [8]) it was 11%; in experiment [5] (at 50.0 µM), 82.8% (active); in experiment [6] (setting [7]), -7%; in experiment [6] (setting [8]) it was -16%; in experiment [6] (at 50.0 µM), 72.2% (active).

Take `Cc1c2c(c(O)c3c(O)cccc13)C(=O)C1(O)C(=O)C(C(N)=O)C(O)C(N(C)C)C1C2` (configuration not stated): the growth inhibition was 27% in experiment [1] (setting [7]); 99% (active) in experiment [1] (setting [8]); 65.7% in experiment [1] (at 50.0 µM); 82% (active) in experiment [2] (setting [7]); 100% (active) in experiment [2] (setting [8]); 99.2% (active) in experiment [2] (at 50.0 µM). The growth inhibition in experiment [3] (setting [7]) was -90%; in experiment [3] (setting [8]) it was 100% (active); in experiment [3] (at 50.0 µM), 58%; in experiment [4] (setting [7]), 66%; in experiment [4] (setting [8]) it was 99% (active); in experiment [4] (at 50.0 µM), 98.7% (active). In addition, the growth inhibition in experiment [5] (setting [7]) was 61%; in experiment [5] (setting [8]) it was 99% (active); in experiment [5] (at 50.0 µM), 98.6% (active); in experiment [6] (setting [7]), 70% (active); in experiment [6] (setting [8]), 99% (active); in experiment [6] (at 50.0 µM), 99.1% (active).

`Brc1ccc(C2SCc3nc4ccccc4n32)cc1` (configuration not stated): the growth inhibition in experiment [1] (setting [7]) was 2%; in experiment [1] (setting [8]), 89% (active); in experiment [1] (at 50.0 µM) it was 74.5% (active); in experiment [2] (setting [7]), 7%; in experiment [2] (setting [8]), 51%; in experiment [2] (at 50.0 µM), 24.8%. The growth inhibition in experiment [3] (setting [7]) was 12%; in experiment [3] (setting [8]), 57%; in experiment [3] (at 50.0 µM) it was 96.1% (active); in experiment [4] (setting [7]), -10%; in experiment [4] (setting [8]), 37%; in experiment [4] (at 50.0 µM), 56.6%. The growth inhibition in experiment [5] (setting [7]) was -2%; in experiment [5] (setting [8]), 88% (active); in experiment [5] (at 50.0 µM), 92.3% (active); in experiment [6] (setting [7]), -2%; in experiment [6] (setting [8]), 54%; in experiment [6] (at 50.0 µM) it was 78.7% (active).

Regarding `COC(=O)C12Oc3ccc(-c4ccc5c(c4O)C(O)=C4C(=O)CC(C)C(O)C4(C(=O)OC)O5)c(O)c3C(O)=C1C(=O)CC(C)C2O` (configuration not stated), the growth inhibition in experiment [1] (setting [7]) was 57%; in experiment [1] (setting [8]), 97% (active); in experiment [1] (at 50.0 µM) it was 90.5% (active); in experiment [2] (setting [7]), 61%; in experiment [2] (setting [8]), 96% (active); in experiment [2] (at 50.0 µM) it was 88.3% (active). In addition, the growth inhibition is 37% in experiment [3] (setting [7]); 98% (active) in experiment [3] (setting [8]); 82.5% (active) in experiment [3] (at 50.0 µM); 6% in experiment [4] (setting [7]); 96% (active) in experiment [4] (setting [8]); 91.2% (active) in experiment [4] (at 50.0 µM). For the same compound, the growth inhibition in experiment [5] (setting [7]) was 53%; in experiment [5] (setting [8]) it was 97% (active); in experiment [5] (at 50.0 µM) it was 94.1% (active); in experiment [6] (setting [7]), 57%; in experiment [6] (setting [8]) it was 97% (active); in experiment [6] (at 50.0 µM), 80.8% (active).

Take `Oc1ccc2ccc3ccccc3c2c1`: the growth inhibition in experiment [1] (setting [7]) was 5%; in experiment [1] (setting [8]), 99% (active); in experiment [1] (at 50.0 µM), 99.5% (active); in experiment [2] (setting [7]), 2%; in experiment [2] (setting [8]) it was 99% (active); in experiment [2] (at 50.0 µM), 99.5% (active). The growth inhibition in experiment [3] (setting [7]) was 5%; in experiment [3] (setting [8]), 99% (active); in experiment [3] (at 50.0 µM), 99.5% (active); in experiment [4] (setting [7]), -3%; in experiment [4] (setting [8]), 99% (active); in experiment [4] (at 50.0 µM), 99.5% (active). In addition, the growth inhibition in experiment [5] (setting [7]) is -3%; in experiment [5] (setting [8]), 98% (active); in experiment [5] (at 50.0 µM), 99.5% (active); in experiment [6] (setting [7]) it was 2%; in experiment [6] (setting [8]), 99% (active); in experiment [6] (at 50.0 µM) it was 99.5% (active).

For the compound `CS(=O)(=O)c1snc(N)c1C#N`, the growth inhibition in experiment [1] (setting [7]) is 11%; in experiment [1] (setting [8]), 73% (active); in experiment [1] (at 50.0 µM), 40.9%; in experiment [2] (setting [7]) it was 23%; in experiment [2] (setting [8]) it was 85% (active); in experiment [2] (at 50.0 µM) it was 47.5%. The growth inhibition in experiment [3] (setting [7]) was 17%; in experiment [3] (setting [8]), 80% (active); in experiment [3] (at 50.0 µM), 50.6%; in experiment [4] (setting [7]) it was 6%; in experiment [4] (setting [8]) it was 61%; in experiment [4] (at 50.0 µM), -10.1%. For the same compound, the growth inhibition in experiment [5] (setting [7]) was 29%; in experiment [5] (setting [8]), 89% (active); in experiment [5] (at 50.0 µM), -9.75%; in experiment [6] (setting [7]), 18%; in experiment [6] (setting [8]), 85% (active); in experiment [6] (at 50.0 µM), 68.4%.

On to `Nc1c(/C=C/c2cc3cc(C4=NCCN4)ccc3o2)[nH]c2cc(C3=NCCN3)ccc12`, for which the growth inhibition is 13% in experiment [1] (setting [7]); 98% (active) in experiment [1] (setting [8]); 97.5% (active) in experiment [1] (at 50.0 µM); 22% in experiment [2] (setting [7]); 98% (active) in experiment [2] (setting [8]); 98% (active) in experiment [2] (at 50.0 µM). Also, the growth inhibition in experiment [3] (setting [7]) was -2%; in experiment [3] (setting [8]) it was 99% (active); in experiment [3] (at 50.0 µM), 98.2% (active); in experiment [4] (setting [7]) it was -22%; in experiment [4] (setting [8]), 97% (active); in experiment [4] (at 50.0 µM) it was 97.4% (active). Moreover, the growth inhibition was 7% in experiment [5] (setting [7]); 98% (active) in experiment [5] (setting [8]); 97% (active) in experiment [5] (at 50.0 µM); 13% in experiment [6] (setting [7]); 97% (active) in experiment [6] (setting [8]); 97.8% (active) in experiment [6] (at 50.0 µM).

For the compound `CCOC1Oc2ccccc2-c2nc(SC)ncc21` (configuration not stated), the growth inhibition in experiment [1] (setting [7]) is 23%; in experiment [1] (setting [8]) it was 20%; in experiment [1] (at 50.0 µM), 75.4% (active); in experiment [2] (setting [7]) it was 14%; in experiment [2] (setting [8]), 20%; in experiment [2] (at 50.0 µM), 19.9%. Further, the growth inhibition in experiment [3] (setting [7]) is 18%; in experiment [3] (setting [8]) it was 21%; in experiment [3] (at 50.0 µM) it was 36.6%; in experiment [4] (setting [7]), 26%; in experiment [4] (setting [8]), 18%; in experiment [4] (at 50.0 µM) it was 15.9%. Besides, the growth inhibition is 28% in experiment [5] (setting [7]); 55% in experiment [5] (setting [8]); 47.6% in experiment [5] (at 50.0 µM); 17% in experiment [6] (setting [7]); 19% in experiment [6] (setting [8]); 43.9% in experiment [6] (at 50.0 µM).
